# G9a block: qHTS Assay for Inhibitors of Histone Lysine Methyltransferase G9a; G9a H3K9 monomethylation, AlphaScreen, 2 h; Potency, µM (top dose mostly 102 µM), inactives show top-dose activity, negative = inhibition, most hits filed as inhibitors; 350,000 compounds, 8.8% hits; AID 504332, 2011; also: % is scaled to controls: 0 for no effect and ±100 for the full control effect; nearly all actives have a fitted effect of over 75% in size
#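 AlphaScreen read-out: biotin-H3K9 peptide (500 nM) methylation by 20 nM enzyme with 20 uM SAM, 2 h at room temperature after 15 min compound preincubation; anti-monomethyl H3K9 antibody plus donor/acceptor beads, 10 min dark.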
# JMJD2A Tudor: qHTS Assay for Inhibitors of JMJD2A-Tudor Domain. AlphaScreen JMJD2A-Tudor / H3K4me3 peptide binding. Potency, µM (series often up to 114 µM), for inactives: at the highest dose activity change, negative = inhibition, actives largely listed as inhibitors. 390,000 compounds, 4.4% hits. AID 504339, 2011; also: % is scaled to controls: 0 for no effect and ±100 for the full control effect; nearly all actives have a fitted effect of over 50% in size
# 12-LOX inh: Primary qHTS assay for inhibitors of human arachidonate 12S-lipoxygenase (ALOX12): Round 2; AID 1671190, 2021; purified 12hLO, xylenol orange hydroperoxide absorbance; 580,000 compounds, 1.1% hits; Potency, µM (series often up to 108 µM), for inactives: top-dose activity change, negative = inhibition, most hits filed as inhibitors; Polyunsaturated fatty acid lipoxygenase ALOX12 (Homo sapiens), P18054; also: % is scaled to controls: 0 for no effect and ±100 for the full control effect
# Target sequence (P18054 whole entry, looked up): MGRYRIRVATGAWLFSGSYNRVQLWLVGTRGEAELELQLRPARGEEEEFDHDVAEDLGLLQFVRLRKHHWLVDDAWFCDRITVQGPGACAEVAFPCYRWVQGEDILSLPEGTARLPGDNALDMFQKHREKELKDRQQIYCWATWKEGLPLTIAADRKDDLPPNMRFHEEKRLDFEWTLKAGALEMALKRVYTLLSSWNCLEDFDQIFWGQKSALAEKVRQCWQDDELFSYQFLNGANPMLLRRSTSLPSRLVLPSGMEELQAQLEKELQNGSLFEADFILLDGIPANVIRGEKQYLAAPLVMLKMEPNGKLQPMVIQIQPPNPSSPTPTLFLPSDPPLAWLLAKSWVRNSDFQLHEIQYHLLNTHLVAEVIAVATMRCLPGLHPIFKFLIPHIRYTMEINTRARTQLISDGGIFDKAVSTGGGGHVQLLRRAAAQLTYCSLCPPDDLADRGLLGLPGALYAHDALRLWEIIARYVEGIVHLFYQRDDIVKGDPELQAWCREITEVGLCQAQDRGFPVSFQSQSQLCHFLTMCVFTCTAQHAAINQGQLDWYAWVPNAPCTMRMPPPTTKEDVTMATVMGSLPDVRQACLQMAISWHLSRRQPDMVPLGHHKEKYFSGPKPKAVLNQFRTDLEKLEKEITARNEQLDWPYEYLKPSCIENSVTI
#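 Purified human 12hLO (150 nM final) in 25 mM Hepes, 0.01% Triton X-100, pH 7.0 was preincubated 15 min at room temperature with compound. Then 40 uM arachidonic acid was added, 30 min. Hydroperoxide was read by Fe-XO absorbance ratio 573/405 nm.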
# BAZ2B block: qHTS Assay for Inhibitors of BAZ2B | Bromodomain adjacent to zinc finger domain protein 2B (Homo sapiens), Q9UIF8 | 360,000 compounds, 4.4% hits | Potency, µM (doses to about 114 µM), without a hit: at the highest dose activity change, negative = inhibition, usual class: inhibitors | AlphaScreen BAZ2B-H3K14Ac peptide displacement; also: % is scaled to controls: 0 for no effect and ±100 for the full control effect; nearly all actives have a fitted effect of over 60% in size
#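 AlphaScreen luminescence quantifies BAZ2B engagement of H3K14Ac peptide; the protein and biotinylated peptide are both at 50 nM final, buffer PBS pH 7.4 with 0.01% Tween-20, all steps at room temperature.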
# PLK1 PBD block: qHTS for Inhibitors of PLK1-PDB (polo-like kinase 1 - polo-box domain): Primary Screen; Potency, µM, for the others: max response, negative = inhibition, actives largely listed as inhibitors; 360,000 compounds, 2.8% hits; Plk1 PBD binding of FITC phosphopeptide, fluorescence polarization; Serine/threonine-protein kinase PLK1 (Homo sapiens), P53350; also: series mostly up to about 57 µM; % is scaled to controls: 0 for no effect and ±100 for the full control effect; nearly all actives have a fitted effect of over 65% in size
# HP1b chromo inh: HTS for Inhibitors of HP1-beta Chromodomain Interactions with Methylated Histone Tails; Chromobox protein homolog 1 (Homo sapiens), P83916; AlphaScreen HP1-beta / biotin-H3K9me3 peptide binding; Potency, µM (series often up to 114 µM), for the others: at the highest dose activity change, negative = inhibition, actives largely listed as inhibitors; 390,000 compounds, 0.56% hits; AID 540317, 2011; also: nearly all actives have a fitted effect of over 70% in size
#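 HP1-beta protein (50 nM final) preincubated 30 min at room temperature with biotinylated H3(1-18)K9me3 peptide (50 nM) in PBS pH 7.4, 0.01% Tween-20, then compound added for 30 min. AlphaScreen streptavidin donor/nickel chelate acceptor beads (10 ug/mL final), 30 min dark, luminescence read.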
# * hit, by the source's call; i = inactive; u = inconclusive; x = no result given; ! = repeats disagree; [ ] = another dose, or the depositor's remark. The list is not random: actives were taken first. Their share in the collection is about 9%. Calls follow the shape of the dose curve; as a rule, active = well fitted curve in the direction sought with a large enough effect; inconclusive = small, poorly fitted or top-dose-only effect, or another doubt; inactive = no such curve, though single readings can be large; an effect the other way counts as inactive or inconclusive. Potency is read from the fitted curve at half-maximal effect.
SMILES,G9a block,JMJD2A Tudor,12-LOX inh,BAZ2B block,PLK1 PBD block,HP1b chromo inh
COC(=O)[C@@H](C)NC(=O)[C@H]1CN(C(C)=O)CCN1C(C)=O,x,x,4%[176 µM],x,x,x
CC(C)(C)c1ccc(S(=O)(=O)NC(Cc2ccccc2)C(=O)O)cc1 (stereo not drawn),79µM*,-12%,-9%,-34%,-13%,u
Fc1ccc(CSc2ccc(-c3ccco3)nn2)cc1,1%[59 µM],-11%,-28%,-9%,-16%,20%
COc1cc(C(=S)N2CCOCC2)ccc1OC(=O)c1ccccc1,40µM*,-10%,0%,-26%,-23%,13%
CCCCN1CC(=O)N2[C@H]3c4cc(Cl)ccc4OC[C@@H]3[C@H](C(=O)OCC)[C@]2(C)C1=O,7%[0.501 µM],-13%,8%,5%,-11%,45%
CCSC1=N/C(=C\C=C2/Oc3ccccc3N2CC)C(=O)S1,13µM*,35µM*,u,32µM*,48%,u
Cc1cccc(NC(=O)c2ccccc2NC(=O)c2ccco2)c1,40µM*,-1%,i,u,0%,26%
CCOc1ccc(OC(=O)c2cccc(S(=O)(=O)N3CCN(C)CC3)c2)cc1,3%[0.501 µM],-18%,u,-2%,0%,12%
O=C(Cn1nc(N2CCN(c3ccccc3)CC2)ccc1=O)NC1CCCCC1,x,x,-8%,x,x,x
CCC(=O)NCCc1nc2cc(NC(=O)c3cccs3)ccc2n1C,-31%,-6%,-4%,8%,-2%,34%
Cc1ccc(-c2csc(=Nc3ccccc3)n2Cc2ccc3c(c2)OCO3)cc1,11µM*,56µM*,u,8.9µM*,x,u
Cc1ccc2c(c1)N(C)/C(=C/c1cccc[n+]1C)S2,6.3µM*,u,u,u,9%,-25%
Cc1ccc(-c2cc3c(=O)n(CCNC(=O)Cc4ccc(Cl)cc4)ccn3n2)cc1C,x,x,40µM*,x,x,x
CCCCNc1c(-c2ccc(OC)c(Sc3ccc(OC)cc3)c2)nc2cnccn12,x,u,-4%,x,-1%,2%
COc1ccccc1N1CCN(C(=O)c2ccc3[nH]c4c(c3c2)CCCC4)CC1,u,50µM*,7%,45µM*,-5%,u
CCC1=C/C(=C/N(C)c2ccccc2)C(=O)S1,25µM*,u,u,-8%,u,u
COCc1cc(C[C@@H]2CC[C@H](O)[C@@H](CNCc3ccccc3Cl)O2)no1,x,x,26%[176 µM],x,x,x
COc1ccc(C)cc1N(C(=O)c1ccc(C#N)cc1)C1=NC(C)(C)CS1,28µM*,0%,0%,-20%,-7%,29%
Cc1nnc(N2C(=O)C(O)=C(C(=O)c3ccco3)C2c2cccc3ccccc23)s1 (stereo not drawn),50µM*,-24%,u,-26%,-15%,0%
Cc1nc(SC(C(N)=O)c2ccccc2)c(C#N)c(C)c1C (stereo not drawn),-15%,1%,107%,3%,-6%,42%
O=C(Nc1ccccc1)c1ccc(F)cc1F,x,4%,13%,x,-1%,35%
COC(=O)NNC(=O)C12CC3CC(CC(C3)C1)C2,15%[59 µM],-3%,-13%,-31%,-12%,12%
NC(=O)CC(NC(=O)c1ccc(Br)cc1)c1ccc(NC2CCCCCC2)c([N+](=O)[O-])c1 (stereo not drawn),x,-25%,-15%,u,7%,0%
Cc1ccccc1Cn1ccc(NC(=O)c2nn3cccnc3c2Cl)n1,-18%,-4%,0%,-13%,-8%,32%
CCOC(=O)c1c(C)[nH]c(C)c1C(=O)COC(=O)CCOc1ccccc1OC,u,79µM*,-10%,-32%,u,-23%
SMILES,G9a block,JMJD2A Tudor,12-LOX inh,BAZ2B block,PLK1 PBD block,HP1b chromo inh
Cc1cc(F)ccc1Oc1cc(NN2CCCCC2)c([N+](=O)[O-])cc1[N+](=O)[O-],u,u,u,u,-8%,-15%
CC(C)Oc1ccc(CCc2nnc(SC(C)C(=O)O)n2-c2ccccc2)cc1 (stereo not drawn),x,56µM*,-5%,2%,u,26%[57 µM]
CCOC(=O)c1[nH]c2c(c1-c1ccc(OC)cc1)C(=O)CC(c1ccc(OC)c(OC)c1)C2 (stereo not drawn),50µM*,-30%,57%,u,-10%,62%
Cc1ccc(NC(=S)N(CCCN2CCC(C)CC2)Cc2ccco2)cc1C,-11%,-22%,-4%,u,-18%,13%
CC(C)CNC(=O)NC(=O)COC(=O)c1cc(-c2cccs2)nc2ccccc12,x,x,-25%,x,x,x
CCOc1ccc(CN(C)C(=O)c2cccc(S(=O)(=O)Nc3ccccc3OC)c2)cc1OC,x,x,26%,x,1%,x
CC(=O)c1sc(-c2ccccn2)nc1C,35µM*,x,x,6%,x,x
O=C(O)/C=C/c1ccccn1,x,x,-5%,x,x,x
CCN(CC)c1ccc(-n2cc3c(=O)n(C)c(=O)n(C)c3c2)cc1,-39%[12.7 µM],56µM*,-18%,32µM*,-13%,32µM*
O=C(C1CCCN(Cc2ccc([N+](=O)[O-])cc2)C1)N1CCCCC1 (stereo not drawn),28µM*,25µM*,0%,56µM*,0%,u
c1ccc(C(c2nnnn2C2CCCC2)N2CCCCCC2)nc1 (stereo not drawn),28µM*,50µM*,2%,50µM*,-5%,7%
CS(=O)(=O)N1CCN(S(=O)(=O)c2ccccc2[N+](=O)[O-])CC1,0%,-6%[11.4 µM],8%,-14%,u,-5%
O=C1CCC2(CCN(C(=O)c3ccco3)CC2)CN1CC1CCCO1 (stereo not drawn),x,x,20%,x,x,x
O=[N+]([O-])c1cccc2ccc(/C=C/c3cccc(C(F)(F)F)c3)nc12,x,x,-25%,x,x,x
COc1cc(/C=N/NC(=O)CSc2n[nH]c(=O)[nH]c2=O)cc(OC)c1O,35µM*,-3%,-21%,2%,-6%,27%

# Assay outcomes deposited in PubChem BioAssay by National Center for Advancing Translational Sciences (NCATS).
